According to PubChem BioAssay:
The source made the active and inactive calls.

Legend:
[1] = E. coli DRC41 culture turbidity changes, primary screen, E. coli filamentation inducer project, strain DRC41, OD650, 48 h (AID 1152);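 further: E. coli MC1000 strain DRC41 lacking acrAB efflux pump and sulA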; settings: E. coli DRC41 (acrAB sulA), higher = more signal, called active from +8 up or from −8 down
[2] = small-molecule binders of probe aLefty1, primary screen, biochemical, small-molecule microarray, 635/667 nm fluorescence (AID 1153); settings: higher = more signal;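 further: score merges spot fluorescence with signal-to-noise ratio from the scanned slide images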
[3] = PSAC antagonists in infected red cells, primary screen, cell-based, P. falciparum Indochina, OD700, 1 h (AID 1154); settings: P. falciparum Indochina infected RBC osmotic lysis, higher = more signal, called active from +8 up or from −8 down
[4] = PSAC antagonists in infected red cells, primary screen, cell-based, P. falciparum Indochina, OD700, 2 h (AID 1155);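 further: lysis reports solute entry through the parasite surface anion channel PSAC; channel blockers reduce lysis of infected cells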; settings: P. falciparum Indochina infected erythrocytes, osmotic lysis OD700; higher = more signal, called active from +8 up or from −8 down
[5] = osmotic lysis modulators in infected erythrocytes, primary screen, PSAC antagonist project, cell-based, P. falciparum Indochina, OD700, 3 h (AID 1156); settings: higher = more signal, called active from +8 up or from −8 down
[6] = PSAC antagonists in infected red cells, primary screen, cell-based, P. falciparum Indochina, OD700, 18 h (AID 1157); settings: P. falciparum Indochina infected erythrocytes, osmotic lysis OD700, 18 h; higher = more signal, called active from +8 up or from −8 down
[7] = modulators of S6 phosphorylation in cells, primary screen, cell-based, A549, cytoblot, luminescence, serum-stimulated (AID 1158); settings: A549 phospho-S6 cytoblot, 5 h, higher = more signal;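 further: serum-stimulated A549 lung adenocarcinoma cells; signal is phosphorylated S6 detected by cytoblot immunostaining with HRP secondary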
[8] = target: NADPH oxidase 2 (Homo sapiens) (UniProt P04839); experiment: NOX2-dependent H2O2 signal modulators, primary screen, NOX inhibitor project, cell-based, HEK293-NOX2, PMA-stimulated, Amplex Red fluorescence (AID 1159); settings: 45 min, higher = more signal, called active from +8 up or from −8 down; further: test concentration not given here
[9] = target: NADPH oxidase 4 (Homo sapiens) (UniProt Q9NPH5); experiment: NOX4-dependent H2O2 signal modulators, primary screen, NOX inhibitor project, cell-based, HEK293-NOX4, tetracycline-induced, Amplex Red fluorescence (AID 1160); settings: 45 min, higher = more signal, called active from +8 up or from −8 down
[10] = target: NADPH oxidase 5 (Homo sapiens) (UniProt Q96PH1); experiment: NOX5-dependent H2O2 signal modulators, primary screen, NOX inhibitor project, cell-based, HEK293-NOX5, Amplex Red fluorescence (AID 1161); settings: HEK293-NOX5, ionomycin, 45 min, higher = more signal
Chain of NADPH oxidase 5 (Homo sapiens) (Q96PH1 whole entry, looked up): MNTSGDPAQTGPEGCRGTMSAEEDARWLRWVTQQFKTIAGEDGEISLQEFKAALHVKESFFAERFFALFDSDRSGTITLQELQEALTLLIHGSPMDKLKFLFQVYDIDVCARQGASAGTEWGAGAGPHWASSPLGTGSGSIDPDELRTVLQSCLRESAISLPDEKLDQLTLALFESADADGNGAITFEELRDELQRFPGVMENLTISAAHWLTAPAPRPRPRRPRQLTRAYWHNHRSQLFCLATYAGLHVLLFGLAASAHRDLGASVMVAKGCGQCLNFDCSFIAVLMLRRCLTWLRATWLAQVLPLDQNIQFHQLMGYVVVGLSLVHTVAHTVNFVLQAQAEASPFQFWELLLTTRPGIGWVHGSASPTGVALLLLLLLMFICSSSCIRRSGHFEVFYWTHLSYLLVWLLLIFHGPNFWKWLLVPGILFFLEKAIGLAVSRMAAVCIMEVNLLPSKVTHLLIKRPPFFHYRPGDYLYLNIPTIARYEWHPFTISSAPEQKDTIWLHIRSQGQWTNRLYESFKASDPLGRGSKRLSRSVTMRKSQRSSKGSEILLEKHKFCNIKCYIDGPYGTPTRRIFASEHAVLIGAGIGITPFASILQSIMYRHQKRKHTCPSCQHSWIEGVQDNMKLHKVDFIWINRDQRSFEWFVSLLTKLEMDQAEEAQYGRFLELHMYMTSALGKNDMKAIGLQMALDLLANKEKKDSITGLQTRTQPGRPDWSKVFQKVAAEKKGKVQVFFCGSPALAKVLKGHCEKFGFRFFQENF

Chain of NADPH oxidase 2 (Homo sapiens) (P04839 whole entry, looked up): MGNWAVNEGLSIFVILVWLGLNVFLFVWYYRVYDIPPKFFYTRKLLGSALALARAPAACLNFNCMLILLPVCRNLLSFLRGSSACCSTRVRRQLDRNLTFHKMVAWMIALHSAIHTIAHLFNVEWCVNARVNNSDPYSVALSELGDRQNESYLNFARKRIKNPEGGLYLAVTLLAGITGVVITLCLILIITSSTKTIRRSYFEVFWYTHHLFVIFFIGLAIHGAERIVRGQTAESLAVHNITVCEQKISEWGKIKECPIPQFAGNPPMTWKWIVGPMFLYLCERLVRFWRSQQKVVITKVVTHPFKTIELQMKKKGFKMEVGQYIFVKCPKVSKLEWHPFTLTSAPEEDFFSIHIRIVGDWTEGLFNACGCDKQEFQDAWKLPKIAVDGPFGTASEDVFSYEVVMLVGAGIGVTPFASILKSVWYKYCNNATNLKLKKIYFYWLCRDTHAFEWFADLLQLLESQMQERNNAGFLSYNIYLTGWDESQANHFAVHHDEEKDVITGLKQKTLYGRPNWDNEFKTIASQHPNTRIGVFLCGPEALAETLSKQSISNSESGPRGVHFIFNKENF
Chain of NADPH oxidase 4 (Homo sapiens) (Q9NPH5 whole entry, looked up): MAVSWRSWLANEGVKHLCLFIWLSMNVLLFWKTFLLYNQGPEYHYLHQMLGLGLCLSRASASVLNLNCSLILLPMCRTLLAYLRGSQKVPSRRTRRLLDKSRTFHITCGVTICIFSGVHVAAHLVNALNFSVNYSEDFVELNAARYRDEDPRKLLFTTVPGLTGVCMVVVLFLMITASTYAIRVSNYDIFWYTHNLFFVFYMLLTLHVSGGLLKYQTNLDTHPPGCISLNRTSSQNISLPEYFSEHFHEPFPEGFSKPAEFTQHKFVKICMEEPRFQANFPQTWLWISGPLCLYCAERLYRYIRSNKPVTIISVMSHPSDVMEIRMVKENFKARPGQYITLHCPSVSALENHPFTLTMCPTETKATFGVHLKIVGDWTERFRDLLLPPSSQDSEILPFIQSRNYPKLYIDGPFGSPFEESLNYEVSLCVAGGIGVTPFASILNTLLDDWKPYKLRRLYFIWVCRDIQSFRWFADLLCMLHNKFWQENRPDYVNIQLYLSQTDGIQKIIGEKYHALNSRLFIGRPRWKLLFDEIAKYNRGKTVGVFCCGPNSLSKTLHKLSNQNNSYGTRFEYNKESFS

SMILES	z-score [1]	composite z-score [2]	z-score [3]	z-score [4]	z-score [5]	z-score [6]	z-score [7]	z-score [8]	z-score [9]	z-score [10]
CCC#CCN(Cc1ccccc1Br)[C@H](/C=C/c1ccccc1)[C@@H](O)Cc1ccccc1	0.625 (inactive)	-0.0035	1.79 (inactive)	1.15 (inactive)	-0.696 (inactive)	0.475 (inactive)	-0.218	-0.267 (inactive)	0.0785 (inactive)	-0.41
COc1ccc(C(O)C2C=CC3C(=O)N(C)C(=O)C3N2N2CCCCC2)cc1OCc1ccccc1 (stereo not given)	-1.54 (inactive)	0.11	2.29 (inactive)	1.53 (inactive)	0.42 (inactive)	1.27 (inactive)	-1.16	0.0637 (inactive)	-1.56 (inactive)	1.31
CO[C@H]1COC(=O)[C@H](C)NC(=O)CC=C[C@@H](C)[C@H](NS(=O)(=O)c2ccc(C)cc2)COC(=O)CC=C[C@@H]1C	-0.154 (inactive)	-0.232	0.868 (inactive)	0.41 (inactive)	0.229 (inactive)	0.33 (inactive)	0.356	0.734 (inactive)	0.631 (inactive)	0.971
C=CCC(OC(C)=O)[C@@H]1[C@@H](N(Cc2cc3ccccc3o2)C(=O)c2ccc(C)cc2)c2cc(OCCCO)ccc2N1C(=O)c1ccc2ccccc2n1 (stereo not given in full)	3.08 (inactive)	-0.007	0.834 (inactive)	0.345 (inactive)	-0.629 (inactive)	0.432 (inactive)	0.469	0.12 (inactive)	0.589 (inactive)	1.51
O=C1O[C@H](c2ccccc2)[C@H](c2ccccc2)N2[C@H]1[C@@H](C(=O)Nc1nc3ccccc3s1)[C@]1(C(=O)Nc3ccc(C#CC4=CCCCC4)cc31)[C@H]2c1ccccc1OCCO	-0.485 (inactive)	0.179	1.96 (inactive)	2.21 (inactive)	0.344 (inactive)	1.41 (inactive)	-0.0532	0.76 (inactive)	0.195 (inactive)	0.963
CO[C@H]1COC(=O)CC=C[C@@H](C)COC(=O)[C@@H](C)NC(=O)CC=C[C@@H]1C	-0.414 (inactive)	-0.276	-0.401 (inactive)	-0.599 (inactive)	-0.768 (inactive)	-0.872 (inactive)	2.57	-0.206 (inactive)	0.534 (inactive)	0.984
C[C@@H]1NC(=O)[C@H](Cc2ccccc2)NC(=O)[C@@]23C(=O)N[C@@H](Cc4ccccc4)C2[C@H](C)[C@@]2(C)O[C@H]2C3/C=C/C/C=C\CNC1=O (stereo not given in full)	-1.13 (inactive)	-0.169	1.87 (inactive)	0.316 (inactive)	0.134 (inactive)	-0.0643 (inactive)	-0.248	0.832 (inactive)	-0.951 (inactive)	0.906
CO[C@H]1COC(=O)[C@H](C)NC(=O)CC=C[C@@H](C)[C@H](NS(=O)(=O)c2ccc(C)cc2)COC(=O)[C@@H](OCc2ccccc2)C=C[C@@H]1C	0.117 (inactive)	-0.303	0.655 (inactive)	0.637 (inactive)	0.416 (inactive)	-0.14 (inactive)	0.215	1.4 (inactive)	0.815 (inactive)	0.2
COCCOC(=O)N1C(=O)[C@@]2(c3cc(C#CCCO)ccc31)[C@H](c1ccc(OCCO)cc1)N1[C@H](c3ccccc3)[C@H](c3ccccc3)OC(=O)[C@H]1[C@@H]2C(=O)NC[C@H](O)c1ccccc1	1.04 (inactive)	-0.0054	2.48 (inactive)	1.1 (inactive)	0.68 (inactive)	0.678 (inactive)	0.75	2.04 (inactive)	0.385 (inactive)	0.419
C=C(C)[C@@H]1CC=C(C(O)C2C=CC3C(=O)NC(=O)C3N2Nc2ccccn2)CC1 (stereo not given in full)	-1.56 (inactive)	0.497	0.671 (inactive)	0.613 (inactive)	0.0385 (inactive)	0.876 (inactive)	-1.11	-1.02 (inactive)	-2.89 (inactive)	-2.69
C=CC[C@]1(C(=O)O)N=C(c2ccc(OCCCO)cc2)O[C@H]1c1ccccc1	1.14 (inactive)	-0.0984	11.7 (active)	0.66 (inactive)	0.211 (inactive)	0.198 (inactive)	0.663	-0.343 (inactive)	0.388 (inactive)	1.22
